This note sets out measurements from ChEMBL document CHEMBL1961873, “Compounds: GSK PKIS; Assays: Nanosyn kinase panel” (2012).

A word on the inhibition: it is the relative decrease from the control value, in per cent.

Each structure is given as a SMILES string.

Assay [1] has as its target Glycogen synthase kinase-3 beta (Homo sapiens) (UniProt P49841). Conditions: at 1 µM.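 Note: reported values are mean percent inhibition of GSK3B.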
Assay [2] deals with Homeodomain-interacting protein kinase 1 (Homo sapiens) (UniProt Q86Z02). Conditions: at 0.1 µM.
For assay [3] the target is unchanged. Conditions: at 1 µM.
Assay [4] deals with T1, Homeodomain-interacting protein kinase 4 (Homo sapiens) (UniProt Q8NE63).
T1 sequence (whole entry): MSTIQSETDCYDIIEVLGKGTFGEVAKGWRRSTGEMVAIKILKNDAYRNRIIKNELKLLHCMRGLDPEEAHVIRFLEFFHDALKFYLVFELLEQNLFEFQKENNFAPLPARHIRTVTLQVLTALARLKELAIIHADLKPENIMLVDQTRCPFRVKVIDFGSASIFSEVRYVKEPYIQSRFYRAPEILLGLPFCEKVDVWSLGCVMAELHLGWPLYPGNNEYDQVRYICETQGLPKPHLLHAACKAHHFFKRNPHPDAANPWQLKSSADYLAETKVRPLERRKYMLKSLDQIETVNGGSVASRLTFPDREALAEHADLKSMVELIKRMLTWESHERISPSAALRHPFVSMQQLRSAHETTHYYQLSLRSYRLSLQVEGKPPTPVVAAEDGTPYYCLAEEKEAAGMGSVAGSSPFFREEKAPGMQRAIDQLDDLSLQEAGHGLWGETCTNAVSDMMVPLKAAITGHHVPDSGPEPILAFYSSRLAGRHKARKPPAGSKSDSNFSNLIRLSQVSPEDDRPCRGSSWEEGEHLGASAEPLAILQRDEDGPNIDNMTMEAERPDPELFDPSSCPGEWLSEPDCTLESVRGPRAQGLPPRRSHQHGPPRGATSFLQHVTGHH
Conditions: at 0.1 µM.

Assay [5] has as its target T1, Homeodomain-interacting protein kinase 4 (Homo sapiens). Conditions: at 1 µM.
Assay [6] deals with Mitogen-activated protein kinase 9 (Homo sapiens) (UniProt P45984). Conditions: at 0.1 µM.
Assay [7] shares this target. Conditions: at 1 µM.
The target of assay [8] is Mitogen-activated protein kinase 1 (Homo sapiens) (UniProt P28482). Conditions: at 1 µM.
Assay [9] addresses Mitogen-activated protein kinase 3 (Homo sapiens) (UniProt P27361). Conditions: at 0.1 µM.
The target is the same in assay [10]. Conditions: at 1 µM.
Assay [11] addresses SRSF protein kinase 3 (Homo sapiens) (UniProt Q9UPE1). Conditions: at 0.1 µM.
The target is the same in assay [12]. Conditions: at 1 µM.
The target of assay [13] is Mitogen-activated protein kinase 14 (Homo sapiens) (UniProt Q16539). Conditions: at 0.1 µM.
For assay [14] the target is unchanged. Conditions: at 1 µM.
Assay [15] concerns the target Mitogen-activated protein kinase 11 (Homo sapiens) (UniProt Q15759). Conditions: at 0.1 µM.
For assay [16] the target is unchanged. Conditions: at 1 µM.
Assay [17] has as its target T2, Mitogen-activated protein kinase 13 (Homo sapiens) (UniProt O15264).
T2 sequence (whole entry): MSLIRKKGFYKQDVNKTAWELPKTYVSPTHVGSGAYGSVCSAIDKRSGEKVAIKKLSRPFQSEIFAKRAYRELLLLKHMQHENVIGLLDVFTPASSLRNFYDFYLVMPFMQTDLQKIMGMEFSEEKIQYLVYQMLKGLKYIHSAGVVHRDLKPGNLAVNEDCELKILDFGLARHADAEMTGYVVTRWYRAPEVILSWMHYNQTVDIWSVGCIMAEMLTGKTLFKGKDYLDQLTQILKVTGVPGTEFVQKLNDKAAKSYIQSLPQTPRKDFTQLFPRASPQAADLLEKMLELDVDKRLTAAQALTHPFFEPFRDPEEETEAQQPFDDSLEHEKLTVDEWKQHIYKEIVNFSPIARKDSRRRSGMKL
Conditions: at 0.1 µM.

Assay [18] has as its target T2, Mitogen-activated protein kinase 13 (Homo sapiens). Conditions: at 1 µM.
Assay [19] has as its target T3, Mitogen-activated protein kinase 12 (Homo sapiens) (UniProt P53778).
T3 sequence (whole entry): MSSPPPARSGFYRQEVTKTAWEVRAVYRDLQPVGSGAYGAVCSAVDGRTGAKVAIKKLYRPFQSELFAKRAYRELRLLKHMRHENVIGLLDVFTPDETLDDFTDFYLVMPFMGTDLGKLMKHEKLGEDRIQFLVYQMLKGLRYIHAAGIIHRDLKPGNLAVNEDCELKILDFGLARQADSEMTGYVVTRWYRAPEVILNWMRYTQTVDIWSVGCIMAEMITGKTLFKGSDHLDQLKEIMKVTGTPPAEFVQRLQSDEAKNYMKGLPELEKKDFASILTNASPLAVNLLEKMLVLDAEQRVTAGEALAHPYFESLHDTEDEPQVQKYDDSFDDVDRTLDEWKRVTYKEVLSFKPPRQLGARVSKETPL
Conditions: at 0.1 µM.

The target of assay [20] is Mitogen-activated protein kinase 1 (Homo sapiens) (UniProt P28482). Conditions: at 0.1 µM.

Mitogen-activated protein kinase 3 (Homo sapiens), sequence (P27361 whole entry): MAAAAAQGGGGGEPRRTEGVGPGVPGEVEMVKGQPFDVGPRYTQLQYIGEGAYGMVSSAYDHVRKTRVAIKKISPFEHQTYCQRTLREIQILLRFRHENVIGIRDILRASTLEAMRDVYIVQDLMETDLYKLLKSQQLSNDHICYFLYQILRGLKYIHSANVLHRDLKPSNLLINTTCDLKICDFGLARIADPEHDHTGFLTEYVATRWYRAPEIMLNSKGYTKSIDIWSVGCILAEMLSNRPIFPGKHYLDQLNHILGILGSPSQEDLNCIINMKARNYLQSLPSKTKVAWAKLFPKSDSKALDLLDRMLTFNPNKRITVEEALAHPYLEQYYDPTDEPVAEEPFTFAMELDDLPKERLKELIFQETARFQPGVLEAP
Homeodomain-interacting protein kinase 1 (Homo sapiens), sequence (Q86Z02 whole entry, looked up): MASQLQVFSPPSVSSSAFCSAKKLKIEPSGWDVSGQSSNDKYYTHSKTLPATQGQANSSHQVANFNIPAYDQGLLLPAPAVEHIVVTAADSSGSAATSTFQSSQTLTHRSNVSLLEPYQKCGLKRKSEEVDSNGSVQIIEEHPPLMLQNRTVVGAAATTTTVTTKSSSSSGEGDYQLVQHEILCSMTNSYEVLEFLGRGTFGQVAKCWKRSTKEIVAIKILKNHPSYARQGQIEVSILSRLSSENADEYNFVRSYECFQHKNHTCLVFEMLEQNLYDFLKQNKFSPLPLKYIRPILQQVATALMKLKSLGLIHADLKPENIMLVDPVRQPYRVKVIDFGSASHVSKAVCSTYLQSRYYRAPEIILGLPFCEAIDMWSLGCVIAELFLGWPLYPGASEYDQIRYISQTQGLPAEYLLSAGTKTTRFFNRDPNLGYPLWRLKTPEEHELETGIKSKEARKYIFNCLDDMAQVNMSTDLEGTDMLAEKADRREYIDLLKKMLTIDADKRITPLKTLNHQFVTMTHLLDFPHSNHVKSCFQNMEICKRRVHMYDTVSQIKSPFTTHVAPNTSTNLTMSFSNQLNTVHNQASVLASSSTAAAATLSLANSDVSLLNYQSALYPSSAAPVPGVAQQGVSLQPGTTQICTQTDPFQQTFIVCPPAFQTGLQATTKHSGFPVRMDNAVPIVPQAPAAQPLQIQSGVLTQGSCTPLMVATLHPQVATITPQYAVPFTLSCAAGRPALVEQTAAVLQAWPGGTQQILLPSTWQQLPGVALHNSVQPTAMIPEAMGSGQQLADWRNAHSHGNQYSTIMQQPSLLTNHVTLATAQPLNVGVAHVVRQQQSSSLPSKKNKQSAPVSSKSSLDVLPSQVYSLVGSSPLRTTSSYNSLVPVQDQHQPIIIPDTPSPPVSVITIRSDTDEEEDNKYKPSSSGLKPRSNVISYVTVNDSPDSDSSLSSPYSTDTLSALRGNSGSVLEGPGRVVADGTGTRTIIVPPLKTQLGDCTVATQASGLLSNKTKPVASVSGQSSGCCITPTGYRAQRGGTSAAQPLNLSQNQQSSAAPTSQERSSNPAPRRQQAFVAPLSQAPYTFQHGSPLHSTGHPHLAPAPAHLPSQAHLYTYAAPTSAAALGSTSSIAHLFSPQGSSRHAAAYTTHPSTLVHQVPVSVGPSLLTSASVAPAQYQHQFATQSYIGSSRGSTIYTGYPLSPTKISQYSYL
Mitogen-activated protein kinase 1 (Homo sapiens), sequence (P28482 whole entry): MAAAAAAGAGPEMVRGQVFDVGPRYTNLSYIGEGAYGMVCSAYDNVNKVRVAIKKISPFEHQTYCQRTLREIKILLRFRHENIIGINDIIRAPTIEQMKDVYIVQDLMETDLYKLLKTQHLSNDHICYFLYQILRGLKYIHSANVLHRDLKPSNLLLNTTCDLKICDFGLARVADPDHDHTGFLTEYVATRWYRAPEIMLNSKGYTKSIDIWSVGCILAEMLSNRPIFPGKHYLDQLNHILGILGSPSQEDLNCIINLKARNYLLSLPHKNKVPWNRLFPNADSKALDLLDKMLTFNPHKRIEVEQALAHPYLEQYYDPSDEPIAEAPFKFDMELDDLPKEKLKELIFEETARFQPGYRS
Glycogen synthase kinase-3 beta (Homo sapiens), sequence (P49841 whole entry, looked up): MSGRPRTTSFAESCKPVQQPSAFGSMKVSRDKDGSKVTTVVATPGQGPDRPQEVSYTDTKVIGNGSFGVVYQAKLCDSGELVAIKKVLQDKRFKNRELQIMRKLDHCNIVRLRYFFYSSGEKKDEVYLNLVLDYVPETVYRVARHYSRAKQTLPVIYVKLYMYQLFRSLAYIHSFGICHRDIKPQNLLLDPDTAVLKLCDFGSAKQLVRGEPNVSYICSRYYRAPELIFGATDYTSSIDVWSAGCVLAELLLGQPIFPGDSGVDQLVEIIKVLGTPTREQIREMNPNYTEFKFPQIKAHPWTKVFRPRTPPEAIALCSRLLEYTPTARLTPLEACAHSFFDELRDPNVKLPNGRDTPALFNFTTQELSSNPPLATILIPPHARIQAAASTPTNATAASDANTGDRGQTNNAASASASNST
Mitogen-activated protein kinase 11 (Homo sapiens), sequence (Q15759 whole entry): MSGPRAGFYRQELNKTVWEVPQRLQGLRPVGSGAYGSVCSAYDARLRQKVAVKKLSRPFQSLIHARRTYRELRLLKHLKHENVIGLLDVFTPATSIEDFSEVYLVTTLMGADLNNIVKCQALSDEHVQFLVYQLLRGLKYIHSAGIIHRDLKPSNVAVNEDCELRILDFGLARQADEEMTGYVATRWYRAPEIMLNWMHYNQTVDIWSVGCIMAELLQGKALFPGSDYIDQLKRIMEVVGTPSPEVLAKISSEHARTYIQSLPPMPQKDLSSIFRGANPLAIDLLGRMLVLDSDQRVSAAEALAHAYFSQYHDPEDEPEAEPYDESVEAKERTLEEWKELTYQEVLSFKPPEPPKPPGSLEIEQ
SRSF protein kinase 3 (Homo sapiens), sequence (Q9UPE1 whole entry): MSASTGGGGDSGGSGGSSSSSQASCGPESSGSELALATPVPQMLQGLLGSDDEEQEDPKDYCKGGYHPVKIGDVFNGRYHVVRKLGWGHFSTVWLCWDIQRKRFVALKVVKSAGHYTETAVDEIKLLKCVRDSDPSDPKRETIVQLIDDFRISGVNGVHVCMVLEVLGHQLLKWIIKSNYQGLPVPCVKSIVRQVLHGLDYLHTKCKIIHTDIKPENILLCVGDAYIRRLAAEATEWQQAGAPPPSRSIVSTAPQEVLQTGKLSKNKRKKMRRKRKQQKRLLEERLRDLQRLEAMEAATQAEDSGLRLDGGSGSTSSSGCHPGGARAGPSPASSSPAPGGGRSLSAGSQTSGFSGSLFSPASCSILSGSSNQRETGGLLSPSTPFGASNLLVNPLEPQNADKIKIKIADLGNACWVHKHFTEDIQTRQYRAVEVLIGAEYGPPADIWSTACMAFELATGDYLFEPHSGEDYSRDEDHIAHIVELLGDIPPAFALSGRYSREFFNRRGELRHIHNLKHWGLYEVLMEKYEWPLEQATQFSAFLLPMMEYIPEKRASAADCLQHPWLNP
Mitogen-activated protein kinase 9 (Homo sapiens), sequence (P45984 whole entry, looked up): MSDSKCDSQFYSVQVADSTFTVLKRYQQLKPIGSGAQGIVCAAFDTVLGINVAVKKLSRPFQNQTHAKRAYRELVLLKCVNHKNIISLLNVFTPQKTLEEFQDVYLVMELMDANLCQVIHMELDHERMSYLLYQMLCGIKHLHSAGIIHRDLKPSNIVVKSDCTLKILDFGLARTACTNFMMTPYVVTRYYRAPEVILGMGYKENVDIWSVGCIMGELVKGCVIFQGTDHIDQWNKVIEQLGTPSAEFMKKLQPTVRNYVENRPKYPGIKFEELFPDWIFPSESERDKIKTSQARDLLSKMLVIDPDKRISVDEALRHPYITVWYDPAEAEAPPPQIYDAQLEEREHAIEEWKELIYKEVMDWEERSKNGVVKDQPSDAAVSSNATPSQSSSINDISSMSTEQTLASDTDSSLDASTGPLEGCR
Mitogen-activated protein kinase 14 (Homo sapiens), sequence (Q16539 whole entry): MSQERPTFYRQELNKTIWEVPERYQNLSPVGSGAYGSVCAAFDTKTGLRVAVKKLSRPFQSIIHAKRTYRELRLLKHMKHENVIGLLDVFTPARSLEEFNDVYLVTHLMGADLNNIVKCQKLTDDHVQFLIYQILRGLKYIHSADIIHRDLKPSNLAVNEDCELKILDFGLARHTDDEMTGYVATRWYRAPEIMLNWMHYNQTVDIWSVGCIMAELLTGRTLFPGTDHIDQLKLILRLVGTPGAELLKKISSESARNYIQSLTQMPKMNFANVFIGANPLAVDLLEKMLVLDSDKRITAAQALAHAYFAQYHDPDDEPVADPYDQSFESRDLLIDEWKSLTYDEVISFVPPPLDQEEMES

In the case of `Nc1nccc(-c2c(-c3ccc(F)cc3)ncn2C2CCC(O)CC2)n1` (configuration not stated), the inhibition was found to be 14.1% in assay [1]; 2.2% in [2]; 4% in [3]; 1.22% in assay [4]; 3.26% in assay [5]; 9.42% in assay [6]. Moreover, the inhibition in assay [7] is 53.3%; in assay [8], -2.72%; in assay [9] it was -0.59%; in [10] it was 0%; in [11], 1.14%; in [12], 0.84%. The inhibition in assay [13] is 70.8%; in assay [14] it was 92.5%; in [15], 14.9%; in assay [16] it was 62.2%; in assay [17], 0.18%; in assay [18], -2.89%. For the same compound, the inhibition in assay [19] was -3.41%.

As to `NC(=O)Cc1ccccc1Oc1nccc(-c2c(-c3ccc(F)cc3)ncn2C2CCNCC2)n1`, the inhibition in assay [1] is 1.98%; in assay [2], 0.04%; in assay [3], -0.28%; in assay [4] it was 1.66%; in assay [5] it was 3.18%; in assay [20] it was 0.51%. Moreover, the inhibition in assay [8] is 4.48%; in assay [9], 1.47%; in assay [10] it was 2.24%; in assay [11], -0.6%; in assay [12], 0.09%.

As for `COc1ccc(C2=C(N3CCc4ccccc43)C(=O)NC2=O)cc1`, the inhibition in assay [2] came to 4.48%; in [3] it was 8.68%; in assay [4], 3.35%; in assay [5], 4.04%; in assay [6] it was 3.78%; in assay [7] it was 7.16%. Further, the inhibition is -0.01% in assay [20]; 5.89% in [8]; 4.13% in [9]; 5.25% in assay [10]; 0.52% in [11]; 1.43% in [12]. Besides, the inhibition was 3.41% in assay [13]; 12.2% in [14]; 4.81% in assay [15]; 8.67% in assay [16]; -0.17% in [17]; 3.67% in [18]. The inhibition in [19] worked out at 12%.

With `CS(=O)(=O)CCNCc1ccc(-c2ccc3ncnc(Nc4ccc(OCc5ccccc5)c(Br)c4)c3c2)o1`, the inhibition in [1] is -1.69%; in assay [2], -5.84%; in [3], -4.53%; in assay [4], 0.44%; in assay [5], 2.6%; in [6], 2.5%. The inhibition was 0.7% in assay [7]; 5.3% in assay [20]; 4.08% in [8]; 5.25% in assay [9]; 4.46% in [10]; -5.29% in [11]. Also, the inhibition in assay [12] is -0.77%; in assay [13], 6.51%; in [14], 5.46%; in assay [15] it was 3.98%; in assay [16] it was 5.45%; in assay [17] it was 4.88%. For the same compound, the results for the inhibition in assay [18] and in assay [19] were 3.53% and 3.43%, respectively.

For the compound `O=C(Nc1n[nH]c2cc(-c3cc(F)ccc3F)ccc12)C1CC1`, the inhibition is -1.3% in [2]; 1.85% in [3]; -0.9% in assay [4]; 3.56% in assay [5]; 4.38% in [6]; 6.23% in [7]. Moreover, the inhibition is 2.24% in assay [20]; 4.09% in [8]; 4.01% in assay [9]; 0.63% in [10]; -2.33% in [11]; -2.21% in assay [12]. Besides, the inhibition was 1.76% in [13]; 8.79% in assay [14]; 3.95% in assay [15]; 7.57% in assay [16]; -0.68% in [17]; 4.17% in assay [18]. Moreover, the inhibition in assay [19] was 0.34%.

For `COc1cccc(/C=N/Nc2ncnc3c2cnn3-c2cccc(OC)c2)c1`, the inhibition is 51.1% in assay [1]; -1.82% in [2]; 2.63% in [3]; 0.49% in [4]; 4.13% in assay [5]; 3.29% in assay [6]. The inhibition in [7] was 5.5%; in [20] it was 5.68%; in assay [9], 3.77%; in assay [10], 2.47%; in [11] it was -1.31%; in [12], -0.75%. Also, the inhibition amounted to 5.18% in [13]; 5.34% in [14]; 2.68% in [15]; 2.6% in assay [16]; 4% in [17]; 4.61% in [18]. The inhibition in assay [19] was 3.43%.

For `Fc1ccc(-c2ncn(C3CCNCC3)c2-c2ccnc(Oc3ccc(F)c(F)c3)n2)cc1`, the inhibition in assay [1] is 2.53%; in [2] it was -6.31%; in assay [3], -2.14%; in assay [4], 0.46%; in [5], 1.77%; in [20], 4.93%. Further, the inhibition in assay [8] is 6.35%; in [9] it was 3.84%; in assay [10] it was 6.51%; in [11] it was -3.83%; in assay [12] it was -1.43%.

In the case of `COc1cc2ncn(-c3cc(OCc4cccs4)c(C(N)=O)s3)c2cc1OC`, the inhibition in assay [1] was found to be 7.28%; in assay [2] it was 1.93%; in assay [3], 18.1%; in assay [4], 20.2%; in assay [5], 63.3%; in assay [6], 0.6%. Further, the inhibition in assay [7] is 4.51%; in [20], 5.16%; in assay [8], 2.33%; in assay [9], 3.68%; in assay [10] it was 4.45%; in [11], 0.87%. Moreover, the inhibition in [13] was found to be 16.9%; in assay [14] it was 12.3%; in [15], 3.88%; in assay [16], 5.4%; in assay [17] it was 0.78%; in assay [18] it was 1.21%. Moreover, the inhibition in [19] was found to be 2%.
